Experimental data taken from PubChem BioAssay AID1851 (National Center for Advancing Translational Sciences (NCATS), 2009).
Several values for one entry are separate records, joined by “and”; a condition that tells them apart may be missing. Identical values can stand only once. Among all 16,000 compounds or so, about 5,800 (36%) were called active. Another 23% or so got no clear call; they are omitted. Calls come from the whole dose curve; as a rule, active = well fitted curve in the direction sought with a large enough effect; inconclusive = small, poorly fitted or top-dose-only effect, or effect the other way; inactive = no such curve, though single readings can be large or run the other way. The list shows a part of the results.

molecular target: Cytochrome P450 2C19 (Homo sapiens) (UniProt P33261); test: Cytochrome panel assay with activity outcomes; conditions: recombinant CYP, pro-luciferin dealkylation, luminescence, p450-cyp2c19; series mostly up to 57.1 µM; activity, negative = inhibition: at the top concentration
Sequence (P33261 whole entry, looked up): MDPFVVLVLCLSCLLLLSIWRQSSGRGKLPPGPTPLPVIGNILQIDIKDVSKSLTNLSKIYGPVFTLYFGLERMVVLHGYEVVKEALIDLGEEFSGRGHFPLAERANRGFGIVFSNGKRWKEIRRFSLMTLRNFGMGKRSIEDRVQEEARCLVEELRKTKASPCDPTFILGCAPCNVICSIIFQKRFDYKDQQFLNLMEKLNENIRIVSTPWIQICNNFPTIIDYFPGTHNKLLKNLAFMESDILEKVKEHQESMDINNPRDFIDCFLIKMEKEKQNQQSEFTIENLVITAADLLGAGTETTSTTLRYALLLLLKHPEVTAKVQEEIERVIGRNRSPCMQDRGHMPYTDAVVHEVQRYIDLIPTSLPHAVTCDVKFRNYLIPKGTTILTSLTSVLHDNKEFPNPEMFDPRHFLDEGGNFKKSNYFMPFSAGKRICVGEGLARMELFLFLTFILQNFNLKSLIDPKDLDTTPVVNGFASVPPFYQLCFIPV
% is set by controls: 0 for no effect and ±100 for the full control effect.

activity, negative = inhibition, inactive:
O=C(NNS(=O)(=O)c1ccccc1)c1cccnc1 9.95% [at 11.4 µM], N=C(N)SCCc1ccncc1 9% [at 11.4 µM], Cc1ccc(CS(=O)(=O)CCC(=O)NCCCN2CCCC2=O)cc1 54.4%, Nc1ncnc(N(c2ccccc2)C2CCCCC2)c1[N+](=O)[O-] -9.85%, Cc1cnc(CNc2nc(-c3ccoc3)nc3ccccc23)cn1 -27.9%, N=C(N)SCCN -22.8%, Cc1nc(CN2CCCCC2)c(O)c(=O)[nH]1 -22.5% [at 11.4 µM], CSc1nc(Cl)cc(N(CCO)CCO)n1 31.7%, Cc1ccc(/C=N\NC(=O)c2cc(OCC(F)(F)F)ccc2OCC(F)(F)F)cc1 -0.0019%, CS(=O)(=O)N1CCC2(CCN(c3ccccc3)CC2)CC1 29.9%, OCCN(CO)CO 0.957% [at 11.4 µM], Cc1oc(-c2ccccc2F)nc1CS(=O)(=O)CC(=O)NCCCN(C)C1CCCCC1 -9.67%, N#CC(CC(=O)O)=C(c1ccccc1)c1ccccc1 5.19% [at 11.4 µM], O=[N+]([O-])c1ccc2c(c1)Cc1cc(N=Cc3ccc4c(c3)OCO4)ccc1-2 -19.5% [at 11.4 µM], O=C(O)c1ccc(C(=O)c2ccccc2C(=O)O)cc1C(=O)O -5.18% [at 11.4 µM], Cc1ccc(NC(=O)c2ccccc2C(=O)O)cc1C -34.4% [at 11.4 µM], CN(C)CCCN1c2ccccc2Sc2cnccc21 34.5% [at 11.4 µM], O=C(O)[C@H](CCc1ccccc1)N1C(=O)c2ccccc2C1=O -17.1% [at 11.4 µM], COc1cccc([C@H](O)Cn2cc(-c3ccc(CON=C(C)C)cc3)nn2)c1 6.04% [at 11.4 µM], CC(C)(C)NCC[C@@H](O)c1cc(C(F)(F)F)nc2c(C(F)(F)F)cccc12 -11% [at 11.4 µM], CC[n+]1c(/C=C/Nc2ccccc2)oc2ccccc21 -22%, OCCNc1ncnc2c1ncn2[C@@H]1O[C@@H](CO)[C@H](O)[C@@H]1O 32.5% [at 11.4 µM], COc1ccc(-n2c(=O)c(-c3cccs3)nc3cnc(N4CCNCC4)nc32)cc1 -27.6%, Cc1cc(Cl)nc(NC(=O)CSc2ccc(Cl)cc2)n1 34.4% [at 11.4 µM], N#[N+]c1ccc(Nc2ccccc2)cc1 23.3% [at 11.4 µM], COc1ccc(C(=O)N2CCC3(CCN(Cc4ccccc4OC)CC3)CC2)cc1 21.2%, c1ccc(CCc2cccnc2)nc1 -11.1% [at 11.4 µM], CN(C)c1ccc(/C=C2/C(=O)Nc3ccccc32)cc1 -24.9%, Cc1ccc(S(=O)(=O)N[C@H]2COC(=O)CC=C[C@@H](C)[C@H]3C=C[C@H](O)[C@@H](COC(=O)CC=C[C@H]2C)O3)cc1 14.2% [at 11.4 µM] and 5.29% [at 11.4 µM], CC1=N[C@@](C)(COC(=O)[C@]2(C)N[C@](C)(CO)CO2)COC1=O 40.4% [at 11.4 µM], C=C1C(=O)O[C@@H]2[C@H]3O[C@]3(C)CCC=C(C)CC[C@@H]12 -30%, CN1CCN(c2nc(-c3cccc(C#N)c3)nc3ccccc23)CC1 -12.9%, O=C(c1cnccn1)N1CCC2(CC1)CN(c1ccccc1)C2 -14.9%, Cc1cccc(C)c1NC(=O)CCN1C(=O)C2C3CCC(C3)C2C1=O (centres undefined) 9.83%, O=C(O)CSc1cc(C(F)(F)F)nc(-c2ccccn2)n1 18%, O=C(O)CCC(O)=C1S(=O)(=O)OCCOS1(=O)=O 3.76% [at 11.4 µM], CSc1nc(C)cc(Nc2ccc(O)c(CN3CCOCC3)c2)n1 52.5% [at 11.4 µM], CN(C)CCOC(=O)[C@@H](c1ccccc1)C1(O)CCCC1 -33.7% [at 25.6 µM], CC(C)CN1CCCC2(CCN(C(=O)c3cnccn3)CC2)C1 -12.2%, O=c1oc2cc(Oc3ccc(C(F)(F)F)cc3[N+](=O)[O-])ccc2c2c1CCCC2 -6.74%, COCCCNCCCCOc1c(Cl)cc(C)cc1Br -17.9%, FC(F)(F)c1ccccc1-c1nccc(N2CCNCC2)n1 -36.9%, COC(=O)C1CC1C(NC(=O)[C@H]1CCCCN1)c1ccccc1 (some centres undefined) -41%, O=C(CCCCCN1C(=O)c2ccccc2C1=O)NCc1ccccn1 -12.2%, Cc1noc(C)c1C(=O)N1CCC2(CCCN(C(=O)Nc3cccc(F)c3)C2)CC1 -29.5%, N#Cc1cccc(NC(=O)N2CCCC3(CCN(C(=O)c4cc(C(F)(F)F)cc(C(F)(F)F)c4)CC3)C2)c1 -40.9%

AC50, active:
FC(F)(F)c1ccccc1-c1nccc(NCc2cccs2)n1 2 µM, Cc1ccc(C(=O)Nc2ccc3nccnc3c2)cc1 14.1 µM, CCCCOC(=O)CCc1c(C)[nH]c(=O)c(C#N)c1C 10 µM, COc1ccc(C(=O)NCS(=O)(=O)c2ccc(C)cc2)cc1 6.31 µM, O=C(CN1CCN(S(=O)(=O)c2ccc(Cl)cc2)CC1)Nc1ccc2c(c1)OCO2 2.82 µM, Cc1cc(NC(=O)Nc2ccc3c(ccn3C)c2)sn1 3.16 µM, CN1/C(=C\C(=O)COC(=O)Cn2nnc(-c3ccccc3)n2)C(C)(C)c2ccccc21 11.2 µM, CN(C)c1ccc(/C=C2\SC(=S)N(Nc3ncc(C(F)(F)F)cc3Cl)C2=O)cc1 20 µM, CSc1nc2ccccc2cc1/C=C(\C#N)c1cccc(C)c1 3.55 µM, Cc1ccccc1NC(=O)C(C)c1cccc(C(=O)c2ccccc2)c1 (centres undefined) 1.26 µM, COC(=O)c1ccccc1NC(=O)c1ccc(Cn2cc(Cl)cn2)o1 1.12 µM, CCCCN1C(=O)C(NC(=O)C2CC2)(C(F)(F)F)C2=C1CC(C)(C)CC2=O (centres undefined) 20 µM, CCN(CC)c1ncnc2c1sc1nc(C)cc(C)c12 14.1 µM, Cc1nn(-c2ccccc2)c2c1C(c1ccc(O)c(O)c1)N1C(=N2)C(Nc2ccccc2)=Nc2ccccc21 (centres undefined) 3.16 µM, CCOC(=O)CSc1nnc(CSc2nc3sc4c(c3c(=O)[nH]2)CCCC4)n1-c1ccccc1 2.51 µM, O=C(CNc1cccc(Cl)c1)c1ccc(Cl)cc1 2 µM, CCCn1c(C)nc2c(c1=O)c1nc3ccccc3nc1n2CCC1=CCCCC1 8.91 µM, CCOC(=O)c1c(C)[nH]c(C)c1C(=O)COC(=O)c1ccc(S(=O)(=O)N(CC)CC)cc1 1.12 µM, CC(C)=CC(=O)Nc1nnc(C(C)C)s1 25.1 µM, CCOC(=O)c1cccc2c1-c1ccccc1/C2=N/O 7.94 µM, O=C(Cc1ccccc1)NCCSCc1ccc(Cl)cc1 2.24 µM, O=C(C1CCCN(S(=O)(=O)c2cccc3nsnc23)C1)N1CC=C(c2ccccc2)CC1 (centres undefined) 2.51 µM, Cc1ccc(NC(=O)N(Cc2ccco2)C(C)c2ccco2)cc1C (centres undefined) 5.62 µM, CN(Cc1ccco1)c1ccnc(-c2ccccc2C(F)(F)F)n1 7.94 µM, CCn1cc(C(=O)N/N=C(/C)c2ccc(F)cc2)c(=O)c2cc(F)c(N3CCCC3)cc21 4.47 µM, CN(C)C=Nc1ccc2nn(-c3ccccc3)nc2c1 17.8 µM, CCOc1cc(CNc2ccc(OC)cc2)cc(Br)c1OCC(=O)NC(C)(C)C 5.62 µM, Clc1ccccc1-c1nc(-n2ccnc2)c2ccccc2n1 7.94 µM, Cc1cc(C)c(S(=O)(=O)N2CCCCC2)c(C)c1N(C)S(=O)(=O)c1ccccc1 2.51 µM, CN(C)c1ccc(N=Cc2nc(-c3ccccc3)oc2O)cc1 1.78 µM, COCc1nnc(NC(=O)CSc2ccc(C)cc2)s1 3.55 µM, COc1ccc(CNC(=O)Nc2cccs2)cc1OC 5.62 µM, O=C(Nc1ccnc(-c2cccnc2)n1)c1cccc(Cl)c1Cl 2.82 µM, CCn1c(SCc2nc3ccccc3[nH]2)nnc1-c1ccc(OC)cc1 2.51 µM, c1ccc(-c2nnc(SCc3nc4ccccc4[nH]3)n2Cc2ccco2)cc1 2.51 µM, Cc1cc(O)c(C(C)C)cc1C1(c2cc(C(C)C)c(O)cc2C)OC(=O)c2ccccc21 3.16 µM, Cc1ccc(S(=O)(=O)NCCSc2nnnn2C)cc1 5.01 µM, COc1ccc2[nH]cc(CCNc3ncncc3-c3c(C)noc3C)c2c1 3.16 µM, N#Cc1c(-c2ccc3c(c2)OCO3)ccn2nc(-c3cccc(C(F)(F)F)c3)nc12 2.51 µM, CCCCOC(=O)Nc1ccc(C)c(Cl)c1 2 µM, CC1(C)CC(=O)c2cn3ncnc3nc2C1 15.8 µM, O=C(NCc1ccccc1)C(c1ccncc1)N(C(=O)c1csnn1)C1CC1 (centres undefined) 8.91 µM, Cc1ccc(-c2ccc(/C=N/NC(=S)Nc3ccccc3)o2)cc1[N+](=O)[O-] 7.94 µM, O=c1c2ccccc2c(-c2ccccc2)nn1-c1ccc(Cl)c(Cl)c1 2.51 µM, COc1ccc(O[C@H]2C=C[C@@H](c3ccccc3)O[C@H]2COC(=O)CC/C(C)=N\O[C@@H](C)CN2CCCCc3nc(C)c(C)cc32)cc1 5.01 µM

AC50, inactive:
O=C1CC[C@H](N2C(=O)c3ccccc3C2=O)C(=O)N1, CNC(=O)Oc1ccc2c(c1)[C@@]1(C)CCN(C)[C@@H]1N2C, COCCNC(=O)Cn1cnc2ccc(S(=O)(=O)N3CCC(C)CC3)cc2c1=O
